# PABP polyA inh: blocks human PABP binding to poly(A) RNA | P11940 | calls only at 35 µM | fluorescence polarization | 290,000 tested, 1% active;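 further: calls also rest on retests at 20 µM and on dose response follow-up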
# eIF4H FP inh: inhibitors of RNA binding by human eIF4H. Q15056. eIF4H fluorescence polarization binding assay. 290,000 tested, 0.94% active. inhibition, % at 35 µM;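 further: calls also rest on retests at 20 µM and on dose response follow-up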
# eIF4E-4G inh: inhibitors of eIF4E and eIF4G interaction in translation initiation; TR-FRET eIF4E-eIF4GI(517-606) binding, 2 h; inhibition, % at 21.7 µM; 220,000 tested, 0.37% active;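 active means inhibition above about 30%, limit read from the data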
# PERK inhibitor: blocks human PERK kinase | inhibition, % at 5.6 µM | 220,000 tested, 0.17% active | CHO PERK-DD fusion, SEAP luminescence translation reporter | Q9NZJ5;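 active means inhibition above the mean inhibition of all tested compounds plus 3 SD, set separately per screening campaign, cut at about 2.9% in these data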;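 further: PERK kinase domain activated by AP20187 dimerizer at 100 nM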
# Target sequence (Q9NZJ5 whole entry, looked up, the tested form may be a part): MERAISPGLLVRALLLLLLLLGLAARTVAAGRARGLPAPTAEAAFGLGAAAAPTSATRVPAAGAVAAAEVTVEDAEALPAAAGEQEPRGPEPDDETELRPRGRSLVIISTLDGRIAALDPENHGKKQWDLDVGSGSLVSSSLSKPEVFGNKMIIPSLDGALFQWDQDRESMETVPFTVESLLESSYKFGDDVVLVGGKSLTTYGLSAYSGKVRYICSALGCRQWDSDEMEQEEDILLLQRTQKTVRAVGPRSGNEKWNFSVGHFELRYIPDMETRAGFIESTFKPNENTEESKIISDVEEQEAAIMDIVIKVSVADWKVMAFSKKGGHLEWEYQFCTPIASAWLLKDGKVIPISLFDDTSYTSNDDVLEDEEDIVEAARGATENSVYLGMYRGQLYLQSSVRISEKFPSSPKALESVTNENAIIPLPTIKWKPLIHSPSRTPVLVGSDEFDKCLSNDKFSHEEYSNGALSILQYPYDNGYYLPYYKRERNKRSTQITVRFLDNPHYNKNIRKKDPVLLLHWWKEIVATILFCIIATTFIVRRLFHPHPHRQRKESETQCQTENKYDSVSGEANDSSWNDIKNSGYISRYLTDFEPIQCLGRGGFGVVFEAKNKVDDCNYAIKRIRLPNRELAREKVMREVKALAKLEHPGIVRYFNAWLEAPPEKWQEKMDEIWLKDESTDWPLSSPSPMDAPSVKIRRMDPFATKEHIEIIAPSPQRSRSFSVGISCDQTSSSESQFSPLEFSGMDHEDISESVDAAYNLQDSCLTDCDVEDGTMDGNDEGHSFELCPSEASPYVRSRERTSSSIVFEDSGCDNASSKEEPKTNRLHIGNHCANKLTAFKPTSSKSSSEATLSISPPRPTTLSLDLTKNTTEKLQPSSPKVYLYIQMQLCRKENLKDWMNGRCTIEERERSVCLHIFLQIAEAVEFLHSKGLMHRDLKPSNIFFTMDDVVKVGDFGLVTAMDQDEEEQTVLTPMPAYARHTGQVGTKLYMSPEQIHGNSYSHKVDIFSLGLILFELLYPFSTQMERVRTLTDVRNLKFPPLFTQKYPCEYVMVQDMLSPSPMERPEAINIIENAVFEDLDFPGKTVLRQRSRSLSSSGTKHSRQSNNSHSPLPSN
# MLLE-PAM2 inh: blocks PAM2 peptide binding to the PABP1 MLLE domain | 360,000 tested, 0.36% active | P11940 | inhibition, % at 20 µM | AID 588489 | GST-MLLE / FITC-PAM2 fluorescence polarization; in the data active means inhibition above about 35%, passing the limit was not always enough
# Hits are given with their value; – = inactive; ? = inconclusive; · = not tested or not shown; + = active, no number. This is a sample that favours compounds with a hit; in the whole collection about 1.6% have one here. Unless noted, how the calls were made is not given here.
SMILES,PABP polyA inh,eIF4H FP inh,eIF4E-4G inh,PERK inhibitor,MLLE-PAM2 inh
O=C(CSC1c2ccccc2-c2ccccc21)N/N=C/c1ccccc1O,–,–,–,–,40
CC12CCC(O)CC1CCC1C2CCC2(C)C(C(=O)CO)CCC12 (stereo not drawn),·,·,·,·,–
CN1C(=O)C(=Cc2sc(=O)n(-c3ccccc3)c2N2CCCCC2)C(=O)N(C)C1=O,?,?,–,–,–
Cc1ccc(-c2nn(Cc3ccccc3)cc2C(=O)O)cc1,–,–,96,–,–
CN1CCN(c2nc3ccccn3c(=O)c2C=C2C(=O)N(C)C(=O)N(C)C2=O)CC1,+,?,–,–,–
Cc1cccc(CCNCc2cc3cccc(C)c3[nH]c2=O)c1,–,–,·,·,–
O=S(=O)(c1cccc(C(F)(F)F)c1)N1Cc2ccccc2-n2nncc2C1,·,·,·,·,–
COP(=S)(OC)Oc1ccc(Sc2ccc(OP(=S)(OC)OC)cc2)cc1,·,·,·,·,36
O=c1[nH]c(=O)n(CCC2=CCCCC2)c(O)c1/C=N/Nc1cccc2ccccc12,+,?,–,–,–
CN(C)P(=NC(=S)c1cccn1C)(N(C)C)N(C)C,–,–,–,–,37
CSc1ncc(/C=C2/C(=O)NC(=O)N(c3ccc(C)cc3)C2=O)cn1,–,–,–,–,–
CC1CC2(C)C(CCC3C2CCC2(C)C(OP(=O)(N4CC4)N4CC4)CCC32)CC1=O (stereo not drawn),·,·,·,·,–
CCCc1c(C)nc(SCC(=O)C(C)(C)C)nc1OC(=O)N(C)C,–,–,–,–,–
Cc1ccc(N2C(=O)NC(=O)/C(=C/c3ccoc3)C2=O)cc1,?,?,35,–,–
Nc1ccc(Sc2ccc(N)cc2)cc1,·,·,·,·,–
Cc1ccc(N2C(=O)NC(=O)/C(=C\c3cnc(-c4ccccc4)nc3)C2=O)cc1,–,58,–,–,–
CCC(=NCc1cccnc1)c1c(O)n(-c2ccc(Cl)cc2)c(=O)[nH]c1=O,–,–,–,–,–
COc1cc(C2(C#N)CCN(C)CC2)cc(OC)c1OC,·,·,·,·,–
Cc1ccc(-c2nn(Cc3ccccc3)cc2C=O)cc1,–,–,–,–,–

# Screening data as filed in PubChem BioAssay.
